About 83,000 compounds went through this panel and 20% of them were active in at least one assay; those are over-represented in the sample as a whole.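 Cells were grown in 96-well plates and exposed to the test compound at a single concentration for 48 hours; results are reported as percent growth, with values below 10 considered active.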 A number with no mark means an inactive call. Calls of active or inactive are those of the source.

The assay deals with HL-60(TB) leukemia. As to the kind of experiment: NCI-60 one-dose screen, 48 h (100 = growth as untreated, 0 = no growth, -100 = all killed). As to conditions: 10 µM unless noted.
Consider `O=[N+]([O-])c1cccc(-c2nnc3c(/C=C/c4ccc(F)cc4)nc4ccccc4n23)c1`, for which the growth is 92.7%.

In the case of `COc1nc(N)ncc1-c1ccc2ncnc(N3CCc4cc(F)c(Cl)cc43)c2c1`, the growth is 47%.

Regarding `O=C(NNC(=O)c1ccc(OCc2nc3ccc(Cl)cc3[nH]2)cc1)Nc1ccc(Cl)c(C(F)(F)F)c1`, the growth is 74.8%.

Turning to `CSc1ccc(C(=O)Nc2ccc3nnn(/C(C#N)=C/c4ccccn4)c3c2)cc1`, the growth is 6.83% (active).

`COc1ccc(Nc2nc(N)n(Cc3cccc(Br)c3)n2)cc1`: the growth is -11.4% (active).

With `CC(=O)Nc1ccc(-n2cnc3cc(-c4ccc(O)cc4)ccc32)cc1F`, the growth was -10.2% (active).

In the case of `CCCn1c(=O)c2[nH]c(-c3ccc(OCc4nc5ccc(C#N)cc5[nH]4)cc3)nc2n(CCC)c1=O`, the growth was 95.4%.

Take `COc1cc(-c2nc3ccc(C)cc3[nH]2)ccc1OCc1nnc(-c2ccc(Br)cc2)o1`: the growth is -34.8% (active).

With `Cn1cc(-c2nnc(N)nc2-c2c[nH]c3ccc(F)cc23)c2cccnc21`, the growth was 10.2%.

With `CC(C)CSc1nc(NCCc2c[nH]c3ccccc23)c(C#N)c(-c2ccccc2)n1`, the growth is 60.7%.

Regarding `CN1CCN(C(=O)Oc2cc3c(c4ccccc24)[C@H](CCl)CN3C(=O)c2cc3cc(OCCCN4CCC4)ccc3[nH]2)[C@@H]2CSSC[C@H]21`, the growth is -25.8% (active).

On to `Cc1ccccc1[C@H]1C(C(=O)c2ccc(Cl)cc2)C2(N[C@@H]1c1ccccc1)C(=O)Nc1ccc(Cl)cc12` (stereo not given in full), for which the growth was -32.2% (active).

Take `COc1ccc(/C=C/C(=O)c2ccc(NC(=O)CN3C(=O)NC(C)(c4ccccc4)C3=O)cc2)cc1` (stereo not given): the growth was 67.3%.

With `O=C1Nc2ccc(Cl)cc2/C1=C/c1cccc(OCc2ccccc2)c1`, the growth was 8.8% (active).

In the case of `COc1ccccc1[C@H]1C(C(=O)c2ccc(O)cc2)C2(N[C@@H]1c1ccccc1)C(=O)Nc1ccc(Br)cc12` (stereo not given in full), the growth is 10.5%.

For `CCCCCCCCCCCCCCCCCCCC(=O)NCCc1c[nH]c2ccc(OC(=O)NOCCOCCOCCOCCOCCOCCOCCOCCOCCOCCOCCOCCOCCOCCOCCOCCOCCOCCOCCOCCOCCOCCOC)cc12`, the growth was -38.2% (active).

For `C=C1CC[C@@H]2[C@]3(C)COC(c4cn[nH]c4-c4ccccc4)O[C@@H]3CC[C@@]2(C)[C@@H]1C/C=C1/C(=O)OCC1O` (stereo not given in full), the growth is 8.64% (active).

For the molecule `Cc1ccc(-c2cc(C(=O)N=Nc3c(O)[nH]c4ccc(F)cc34)c3ccccc3n2)cc1`, the growth was 88.4%.

For the molecule `Nc1nc(Nc2ccc(Cl)cc2)nn1Cc1cccc(Br)c1`, the growth is 34.5%.

In the case of `COc1ccc(/C=C/c2nc3ccccc3c(=O)n2CC(=O)Nc2ccc(Cl)cc2)cc1`, the growth was 96.2%.

In the case of `CCC(=O)c1c2c(c3ccc4c5ccccc5ccc4n13)C(=O)c1ccccc1C2=O`, the growth was 90.1%.

As for `O=c1[nH]c2ccccc2cc1CSc1ccc(Nc2nccc(-c3ccc4c(c3)OCO4)n2)cc1`, the growth is 97.4%.

Take `COC1=C[C@]23CCC(=O)N2CCc2cc4c(cc2[C@@H]3[C@@H]1OC(=O)[C@H](C)O)OCO4`: the growth is -28.6% (active).

As to `COc1c(F)ccc(C(=O)Nc2ccc3nc(NC(=O)C4CCCN(S(=O)(=O)c5ccc(C#N)cc5)C4)sc3c2)c1F` (stereo not given), the growth is 115%.

With `O=C1CCC(N2Cc3cc(CC(=O)Nc4ccc(N5CCCCC5)cc4)ccc3C2=O)C(=O)N1` (stereo not given), the growth was -0.226% (active).

Take `O=C(/C=C/c1cccc(OCc2ccccc2)c1)c1nc2ccccc2[nH]1`: the growth was 5.75% (active).

Consider `COc1ccc2[nH]c(=O)c(CSc3ccc(Nc4nccc(-c5ccc(Cl)cc5)n4)cc3)cc2c1`, for which the growth was 86.1%.

In the case of `CC[C@]12C=CCN3CC[C@@]4(c5ccc(OC)cc5N(C)[C@H]4[C@@](O)(C(=O)OC)[C@@H]1OC(=O)CCC[P+](c1ccc(OC)cc1)(c1ccc(OC)cc1)c1ccc(OC)cc1)[C@@H]32`, the growth was -39.7% (active).

For `O=C1N/C(=N\c2nccs2)S/C1=C\c1ccc([N+](=O)[O-])cc1`, the growth is 5.47% (active).

Regarding `Cc1sc2c(c1C)C(c1ccc(Cl)cc1)=N[C@@H](CC(=O)NCCCCCNC(=O)COc1ccc(C3CCC(=O)NC3=O)cc1)c1nnc(C)n1-2` (stereo not given in full), the growth was -16.6% (active).

Consider `Cn1cc(-c2cc(N)n3nc(-c4cn(C)c5ccc(Cl)cc45)cc3n2)c2ccccc21`, for which the growth was 92.5%.

As for `CC1CCc2c(sc3nc(SCC(=O)c4cccc(Br)c4)n(-c4ccccc4)c(=O)c23)C1` (stereo not given), the growth was 64.7%.

Turning to `O=C(CSc1nc2sc3c(c2c(=O)n1-c1ccc(Cl)cc1)CCCC3)NNC(=O)c1ccc(Br)cc1`, the growth was 91.1%.

In the case of `CN(C)c1ccc(/C=C/C(=O)c2ccc(NC(=O)CN3C(=O)NC(C)(c4ccccc4)C3=O)cc2)cc1` (stereo not given), the growth was 47.5%.

Consider `CC1=C(C(=O)Nc2ccccc2)C(c2ccc3ccccc3c2)n2c(nc3ccccc32)N1` (stereo not given), for which the growth is 57.4%.

With `COC(=O)C[C@](O)(CCCC(C)(C)O)C(=O)O[C@H]1C(OC)=C[C@@]23CCC(=O)N2CCc2cc4c(cc2[C@@H]13)OCO4`, the growth was 97.4%.

As for `Nc1nnc(CS(=O)(=O)c2ccccc2)s1`, the growth was 105%.

For `O=C(CNc1nc(-c2ccccc2)cs1)Nc1ccc(Br)cc1`, the growth is -40.4% (active).

Consider `CCOC(=O)C1=C(N)N(c2ccccc2)C2=C(C(=O)CC(C)(C)C2)C1c1ccccc1Cl` (stereo not given), for which the growth was -23% (active).

In the case of `COc1ccc(/C=C/C(=O)c2ccc(S(=O)(=O)NCCNc3nc(N(C)C)nc(N4CCOCC4)n3)cc2)cc1`, the growth is 67.1%.

The values above are taken from PubChem BioAssay (NCI).
